The text below walks through data of PubChem BioAssay (EPA / NIEHS).

Several values for one entry are separate records, joined by “and”; a condition that tells them apart may be missing. Equal entries are not always repeated. Records with an inconclusive call do not appear. Some structures have more than one record in an assay (separate samples or runs), and their calls can disagree. Activity calls are given as the source filed them. The calls were made as follows: active = hit-call score of the fitted dose curve at least 0.9, where 1 is the maximum; inconclusive = response in the unintended direction; inactive = score below 0.9.

Test [1] has as its target zebrafish Estrogen Receptor (ESR1), esr1 (gene 259252) (UniProt P57717). The test can be described thus: ATG_zfER1_XSP1: Attagene TRANS-FACTORIAL Multi-Species (XSP1) HepG2 Assay for zebrafish Estrogen Receptor (ESR1) (AID 2283772). The gist of the method: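 Readout: fluorescent reporter mRNA, RT-PCR plus FAM labelling, HpaI digest, capillary electrophoresis; gain-of-signal fit vs DMSO. HepG2, transient multi-reporter TRANS (NR-GAL4 chimera), 24 h chemical exposure, 3 nM 6-alpha-fluorotestosterone co-added.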

The subject of test [2] is zebrafish Estrogen Receptor (ESR2B), gene 317733. The test can be described thus: ATG_zfER2b_XSP1: Attagene TRANS-FACTORIAL Multi-Species (XSP1) HepG2 Assay for zebrafish Estrogen Receptor (ESR2B) (AID 2283773). In short, it runs like this:
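HepG2 cells transiently transfected with GAL4-UAS reporter units for chimeric zebrafish ER2b-Gal4, with 3 nM 6-alpha-fluorotestosterone present; reporter mRNA measured 24 h after dosing by RT-PCR and capillary electrophoresis, gain versus DMSO.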

The subject of test [3] is frog Estrogen Receptor (ESR2), gene 100174814. The test can be described thus: ATG_frER2_XSP1: Attagene TRANS-FACTORIAL Multi-Species (XSP1) HepG2 Assay for frog Estrogen Receptor (ESR2) (AID 2283774). The gist of the method:
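HepG2 cells transiently transfected with GAL4-UAS reporter units expressing chimeric frog ER-Gal4; 3 nM 6-alpha-fluorotestosterone present. After 24 h dosing, reporter mRNA quantified by RT-PCR and capillary electrophoresis; gain-of-signal fitted relative to DMSO.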

Test [4] is described as follows: ATG_XTT_Cytotoxicity: Cytotoxicity Assessment in the Attagene TRANS-FACTORIAL HepG2 Assay (AID 2283584).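 As to AC50: cells exposed to compound for 24 h before reading; active means loss of viability signal versus DMSO baseline.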 The gist of the method: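 XTT readout of cell number in transfected HepG2 cells, 24 h post-dosing; DMSO serves as negative control and baseline, with activity taken as loss of viability signal.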
A short description of test [5]: TOX21_p53_BLA_p2_viability: Viability Assessment in the Tox21 HCT-116 p53 Agonism Beta-lactamase Assay, Phase 2 (AID 2283591).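 Also: compound exposure lasted 16 h at 37 °C; actives lower the ATP signal meaning cytotoxicity.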 The gist of the method:
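HCT116 p53-bla cells, 4000/well, dosed after 5 h plating (217-fold dilution of DMSO stocks) and incubated 16 h at 37C. Viability taken as cellular ATP by CellTiter-Glo luminescence after 30 min RT; signal loss marks cytotoxicity.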

Test [6] deals with Cellular tumor antigen p53 (Homo sapiens) (UniProt P04637). The test can be described thus: TOX21_p53_BLA_p2_ratio: Tox21 HCT-116 p53 Agonism Beta-lactamase Assay, Ratio, Phase 2 (AID 2283592). The gist of the method:
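In this cell-based reporter format, HCT116 cells were dosed with chemicals delivered from DMSO by 217-fold dilution and incubated 16 h at 37C. Emission at 460 and 530 nm after 2 h CCF4-AM loading provided the ratio, fitted upward versus DMSO.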

Test [7] is described as follows: TOX21_p53_BLA_p3_viability: Viability Assessment in the Tox21 HCT-116 p53 Agonism Beta-lactamase Assay, Phase 3 (AID 2283593).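 Also: cells exposed to compound for 16 h before reading.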 In short, it runs like this: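 HCT116 cells, 4000/well, dosed 5 h after plating by pin transfer (217-fold dilution from DMSO stock) and incubated 16 h at 37C, 5% CO2. Viability read as ATP luminescence with CellTiter-Glo after 30 min at room temperature.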

The target in test [8] is Cellular tumor antigen p53 (Homo sapiens) (UniProt P04637). The test can be described thus: TOX21_p53_BLA_p3_ratio: Tox21 HCT-116 p53 Agonism Beta-lactamase Assay, Ratio, Phase 3 (AID 2283596). In short, it runs like this:
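HCT116 p53-bla cells (4000/well) given compound in DMSO (217-fold dilution) after 5 h, incubated 16 h at 37C. CCF4-AM substrate 2 h at room temperature; 460/530 nm emission ratio, gain fitted against DMSO.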

The nature of test [9]: TOX21_p53_BLA_p4_viability: Viability Assessment in the Tox21 HCT-116 p53 Agonism Beta-lactamase Assay, Phase 4 (AID 2283597).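 Also: hits lower the luminescence signal meaning cytotoxicity.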 In short, it runs like this: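 We seeded HCT116 p53 reporter cells at 4000/well and waited 5 h. We then added compounds in DMSO at a 217-fold dilution and incubated for 16 h. Viability was read as CellTiter-Glo luminescence after 30 min at RT.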
Test [10] concerns the target Cellular tumor antigen p53 (Homo sapiens) (UniProt P04637). The test can be described thus: TOX21_p53_BLA_p5_ratio: Tox21 HCT-116 p53 Agonism Beta-lactamase Assay, Ratio, Phase 5 (AID 2283599). The gist of the method:
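HCT-116 p53-bla cells (4000/well) plated 5 h, dosed with compound (217-fold DMSO dilution) for 16 h at 37 C; CCF4-AM substrate 2 h at room temperature. Activity is the 460/530 nm emission ratio (405 nm excitation), fitted in gain-of-signal direction versus DMSO.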

Test [11] is described as follows: TOX21_p53_BLA_p5_viability: Viability Assessment in the Tox21 HCT-116 p53 Agonism Beta-lactamase Assay, Phase 5 (AID 2283600). In short, it runs like this:
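Compounds, pinned from DMSO at 217-fold dilution, were left on the cells for 16 h. The viability endpoint was ATP content measured by CellTiter-Glo luminescence, where falling signal reflects cytotoxicity.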

Test [12] has as its system Thyroperoxidase (TPO), gene 54314. The test can be described thus: CCTE_Simmons_AUR_rTPO: CCTE's Amplex UltraRed Assay for Thyroperoxidase (TPO) Inhibition, Simmons Lab (AID 2283662).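 Also: potency for loss of signal meaning inhibition of peroxidase activity.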 In short, it runs like this:
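Endpoint is decreased Amplex UltraRed fluorescence after a 30-min, 37C reaction of rat thyroid microsomes with 300 uM H2O2. Eight test concentrations (5 nM–87.5 uM final) in 0.5% DMSO, three biological replicates each.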

Test [13] can be described thus: CCTE_Simmons_CellTiterGLO_HEK293T: Viability Assessment in CCTE's Assays for Thyroperoxidase (TPO) Inhibition, Simmons Lab (AID 2283665). In short, it runs like this:
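HEK293T, 10 000 cells/well, DMEM + 1% FBS; 8-pt titration 5 nM–87.5 uM [final], 0.5% DMSO; 24 hr, 37C, 5% CO2; CellTiter-Glo luminescence; n=3 biological replicates.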

In test [14] the target is Luciferin 4-monooxygenase (Photinus pyralis) (UniProt P08659). The test can be described thus: CCTE_Simmons_QuantiLum_inhib_2: CCTE's Firefly Luciferase Inhibition Assay, Simmons Lab (AID 2283767). In short, it runs like this: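 Luminescence loss relative to DMSO vehicle defines inhibition; detection reagent containing 150 uM D-luciferin and 147 uM dATP (final, pH 7.8) is injected immediately before each read. Enzyme is preincubated with an 8-point titration (5 nM–87.5 uM final) for 30 min at 37C.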
Chain of Luciferin 4-monooxygenase (Photinus pyralis) (P08659 whole entry, looked up): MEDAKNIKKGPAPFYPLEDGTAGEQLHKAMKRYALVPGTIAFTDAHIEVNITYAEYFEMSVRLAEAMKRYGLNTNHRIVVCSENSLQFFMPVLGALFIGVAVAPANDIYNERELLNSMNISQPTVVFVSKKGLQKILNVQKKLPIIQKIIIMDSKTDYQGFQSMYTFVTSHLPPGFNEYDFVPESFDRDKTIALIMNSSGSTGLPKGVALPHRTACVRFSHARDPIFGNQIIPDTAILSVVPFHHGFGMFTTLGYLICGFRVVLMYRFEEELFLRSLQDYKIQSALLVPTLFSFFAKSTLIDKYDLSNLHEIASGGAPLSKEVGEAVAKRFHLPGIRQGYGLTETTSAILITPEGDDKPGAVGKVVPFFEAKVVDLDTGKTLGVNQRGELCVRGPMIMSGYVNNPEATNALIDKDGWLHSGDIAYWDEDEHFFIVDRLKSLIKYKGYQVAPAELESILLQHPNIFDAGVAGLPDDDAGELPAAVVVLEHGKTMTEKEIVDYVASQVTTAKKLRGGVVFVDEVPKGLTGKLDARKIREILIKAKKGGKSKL

Test [15] concerns chicken Androgen Receptor (AR), gene 422165. The test can be described thus: ATG_chAR_XSP1: Attagene TRANS-FACTORIAL Multi-Species (XSP1) HepG2 Assay for chicken Androgen Receptor (AR) (AID 2283768). In short, it runs like this: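 HepG2 cells transiently transfected with multiplexed GAL4-UAS reporter units expressing chimeric chicken AR-Gal4; 3 nM 6-alpha-fluorotestosterone for partial AR stimulation; 24 h after dosing, reporter mRNA by RT-PCR and capillary electrophoresis, gain-of-signal versus DMSO.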

In test [16] the test system is frog Androgen Receptor (AR), gene 399456. The test can be described thus: ATG_frAR_XSP1: Attagene TRANS-FACTORIAL Multi-Species (XSP1) HepG2 Assay for frog Androgen Receptor (AR) (AID 2283770).
The subject of test [17] is zebrafish Androgen Receptor (AR), gene 100005148. The test can be described thus: ATG_zfAR_XSP1: Attagene TRANS-FACTORIAL Multi-Species (XSP1) HepG2 Assay for zebrafish Androgen Receptor (AR) (AID 2283771). In short, it runs like this:
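HepG2 cells were transiently transfected with a zebrafish AR-GAL4 reporter system and partially stimulated with 3 nM 6-alpha-fluorotestosterone. Reporter mRNA was measured after 24 h dosing by RT-PCR with capillary electrophoresis, and gain-of-signal was fitted relative to DMSO.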

Chain of Cellular tumor antigen p53 (Homo sapiens) (P04637 whole entry, looked up): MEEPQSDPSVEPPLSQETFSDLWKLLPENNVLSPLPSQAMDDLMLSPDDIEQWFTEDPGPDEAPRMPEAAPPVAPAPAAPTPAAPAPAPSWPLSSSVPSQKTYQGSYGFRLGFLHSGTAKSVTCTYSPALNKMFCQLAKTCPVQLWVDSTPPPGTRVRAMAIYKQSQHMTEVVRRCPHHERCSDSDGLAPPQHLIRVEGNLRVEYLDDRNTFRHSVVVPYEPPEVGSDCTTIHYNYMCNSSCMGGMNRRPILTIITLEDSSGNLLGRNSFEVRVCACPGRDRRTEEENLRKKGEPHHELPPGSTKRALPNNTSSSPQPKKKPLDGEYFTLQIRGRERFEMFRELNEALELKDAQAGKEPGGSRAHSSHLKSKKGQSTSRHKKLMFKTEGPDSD
Chain of zebrafish Estrogen Receptor (ESR1), esr1 (gene 259252) (P57717 whole entry, looked up, the tested form may be a part): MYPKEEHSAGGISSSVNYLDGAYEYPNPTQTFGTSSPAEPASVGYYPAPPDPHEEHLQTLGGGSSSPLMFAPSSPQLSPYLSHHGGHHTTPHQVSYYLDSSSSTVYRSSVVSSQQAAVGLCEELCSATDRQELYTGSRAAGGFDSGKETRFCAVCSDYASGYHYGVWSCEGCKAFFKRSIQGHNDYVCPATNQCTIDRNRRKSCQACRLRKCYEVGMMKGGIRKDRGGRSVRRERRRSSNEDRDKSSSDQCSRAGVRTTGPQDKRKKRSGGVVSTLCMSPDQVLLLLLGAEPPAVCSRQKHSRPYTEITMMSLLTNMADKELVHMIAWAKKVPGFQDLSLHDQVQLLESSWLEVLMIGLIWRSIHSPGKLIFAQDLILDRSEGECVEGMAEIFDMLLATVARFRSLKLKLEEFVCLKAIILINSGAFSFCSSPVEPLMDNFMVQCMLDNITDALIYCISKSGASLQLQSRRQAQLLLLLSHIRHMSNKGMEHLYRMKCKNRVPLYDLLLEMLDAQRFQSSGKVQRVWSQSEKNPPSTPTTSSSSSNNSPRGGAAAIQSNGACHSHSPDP

Usually AC50 stands for the concentration at which the activity in the assay is half-maximal. For the molecule `C[C@]12CC[C@H]3C(=CCc4cc(O)ccc43)[C@@H]1CCC2=O`, the values for the half-maximal activity concentration (AC50) in [1], in test [2] and in test [3] were 23.1 nM (active), 17.2 nM (active) and 19.6 nM (active), respectively.
For `O=C=Nc1cccc2c(N=C=O)cccc12`, the molecule was classed as inactive in [4].
Consider `CCC(Cc1c(I)cc(I)c(N)c1I)C(=O)O` (configuration not stated), for which the molecule was called inactive in [4], in test [5], in test [6], in test [7], in test [8] and in test [9]. Moreover, the result in [10] and in [11] was inactive. Also, the concentration at half-maximal activity (AC50) in [9] was 69900 nM (active).
In the case of `CO[Si](CCCOCC1CO1)(OC)OC` (configuration not stated), the result in [4], in test [5], in test [7], in test [8], in test [9] and in test [10] was inactive. Also, the result in test [11] was inactive. The AC50 in test [6] is 86500 nM (active).
Turning to `CCc1cc(Cc2cc(CC)c(N)c(CC)c2)cc(CC)c1N`, the result in test [4], in test [5], in test [6], in [7], in test [8] and in [10] was inactive. Besides, in test [11], the outcome was inactive. The concentration at half-maximal activity (AC50) in test [9] is 68000 nM (active).
With `O=C1OC(=O)c2ccc3c4c(ccc1c24)C(=O)OC3=O`, the molecule was called inactive in test [4].
Take `Oc1ccc(C2(c3ccc(O)c(C4CCCCC4)c3)CCCCC2)cc1C1CCCCC1`: in test [4], the concentration at half-maximal activity (AC50) was 33800 nM (active).
`CC(C)(C)c1cc(CCC(=O)OCC(COC(=O)CCc2cc(C(C)(C)C)c(O)c(C(C)(C)C)c2)(COC(=O)CCc2cc(C(C)(C)C)c(O)c(C(C)(C)C)c2)COC(=O)CCc2cc(C(C)(C)C)c(O)c(C(C)(C)C)c2)cc(C(C)(C)C)c1O`: the molecule was called inactive in test [4].
Same read-out and setting: to `O=C=NCc1cccc(CN=C=O)c1` belongs “inactive”.
`CCCCC(CC)COC(=O)c1ccc(N(C)C)cc1` (configuration not stated): the molecule was classed as inactive in test [4], in test [5], in test [6], in [7], in test [8] and in [9]. Also, the result in test [10] and in [11] was inactive.
For the molecule `O=C(c1ccccc1)c1ccc(O)cc1O`, the molecule was classed as inactive in test [4], in test [5], in [6], in test [7], in test [8] and in test [9]. Moreover, the outcome in test [10], in test [13], in [14] and in test [17] was inactive. For the same molecule, the AC50 in [12] was 6.04 µM (active) and 5.41 µM (active); in [15] it was 1980 nM (active); in test [16] it was 3280 nM (active); in test [1], 4200 nM (active); in test [2] it was 2700 nM (active); in test [3] it was 1050 nM (active).
